ALDH1A1 inh – qHTS Assay for Inhibitors of Aldehyde Dehydrogenase 1 (ALDH1A1). Aldehyde dehydrogenase 1A1 (Homo sapiens), P00352. Purified ALDH1A1, NADH fluorescence, propionaldehyde substrate. Potency, µM (series often up to 75.3 µM), without a hit: at the highest dose activity, negative = inhibition, actives largely listed as inhibitors. actives 7.3% (n = 220,000). AID 1030, 2008;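 also: potency is read from the fitted curve at half-maximal effect; plate controls were no enzyme wells and a reference inhibitor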
HPGD inh – qHTS Assay for Inhibitors of HPGD (15-Hydroxyprostaglandin Dehydrogenase); 15-hydroxyprostaglandin dehydrogenase [NAD(+)] (Homo sapiens), P15428; purified HPGD, NADH fluorescence kinetic, PGE2 substrate; Potency, µM, for inactives: at the highest dose activity change, negative = inhibition, hits mostly inhibitors; actives 4.3% (n = 150,000); AID 894, 2007; also: potency is read from the fitted curve at half-maximal effect
Target sequence (P15428 whole entry, looked up): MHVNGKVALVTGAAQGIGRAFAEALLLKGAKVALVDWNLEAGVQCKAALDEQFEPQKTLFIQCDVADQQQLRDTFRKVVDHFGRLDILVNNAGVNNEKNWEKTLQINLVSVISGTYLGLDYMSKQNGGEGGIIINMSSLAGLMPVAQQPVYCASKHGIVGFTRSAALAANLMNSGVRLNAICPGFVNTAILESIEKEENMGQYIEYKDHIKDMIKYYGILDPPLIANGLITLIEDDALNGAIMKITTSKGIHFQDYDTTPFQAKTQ
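NADH formation kinetics: reaction with 30 uM PGE2 and 1 mM NAD+ (final), 20 nM enzyme, Tris-HCl pH 8 with Tween 20, after 15 min compound preincubation at room temperature. Fluorescence change, last versus first of five reads.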
IMPase cell inh – qHTS Assay for Identifying the Cell-Membrane Permeable IMPase Inhibitors; Inositol monophosphatase 1 (Rattus norvegicus), P97697; CHO-M1 cells, IP1 accumulation, HTRF TR-FRET ratio; inhibition (IP1 accumulation), % at 46.1 µM; 120,000 tested, under 10 active; AID 901, 2007; active = well fitted curve in the direction sought with a large enough effect in the signal ratio, not every such curve was filed as active; inconclusive = small, poorly fitted or top-dose-only effect, or a change in a side signal; inactive = no such curve, though single readings can be large or run the other way; the % refers to the signal ratio;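 also: cells stimulated with carbachol in lithium chloride buffer; plate controls were DMSO basal wells for no effect and reference inhibitor wells for full effect; higher means more IMPase inhibition seen as more IP1 and lower FRET ratio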
Target sequence (P97697 whole entry, looked up): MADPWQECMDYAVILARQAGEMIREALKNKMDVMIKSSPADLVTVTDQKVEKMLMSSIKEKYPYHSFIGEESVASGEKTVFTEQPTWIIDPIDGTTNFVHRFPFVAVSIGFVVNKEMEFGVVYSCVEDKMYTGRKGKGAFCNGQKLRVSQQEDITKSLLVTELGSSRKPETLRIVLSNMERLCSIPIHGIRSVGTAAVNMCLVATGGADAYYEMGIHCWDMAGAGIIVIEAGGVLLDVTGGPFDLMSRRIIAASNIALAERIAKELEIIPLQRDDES
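Elevated IP1 in lysates lowers TR-FRET signal (665/620 ratio and 620 channel reported). Cells were CHO-M1, given carbachol (50 uM as added) plus 50mM LiCl, pH 7.4, 30 min, 37C; compounds titrated up to 46 uM; AC50 by Hill equation.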
PNC assembly inh – High Content Assay for Compounds that inhibit the Assembly of the Perinucleolar Compartment. PC3M PTB-GFP, PNC prevalence imaging, 16 h; active compounds read low. activity change (PNC), negative = inhibition, % at 10 µM. actives 3.1% (n = 140,000);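 active = readout at or below -70, meaning at least 70% loss of cells showing the perinucleolar compartment, a nuclear body marking cancer cells; inconclusive = readout between -30 and a set limit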;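 also: plate controls were DMSO wells for no effect and camptothecin positive control wells for full effect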
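PC3M cells stably expressing PTB-GFP, 750–1000 cells/well, treated 16 h at 37 °C with compound (23 nl of library stock), in duplicate. After paraformaldehyde fixation and Hoechst stain, imaged at 20x; PNC prevalence scored by image analysis.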
IMPase Li cell – qHTS Assay for Identifying the Cell-Membrane Permeable IMPase Inhibitors: Potentiation with Lithium | Potency, µM (top dose mostly 59.4 µM), for inactives: top-dose activity, negative = IMPase inhibition, actives largely listed as inhibitors | actives 0.35% (n = 210,000) | AID 1457, 2008 | CHO-M1 cells, IP1 TR-FRET (IP-One), carbachol + lithium; active = well fitted inhibition curve with a large enough effect; inconclusive = small, poorly fitted or top-dose-only effect; inactive = no such curve, though single readings can be large or run the other way;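 also: IP1 builds up when IMPase is blocked and the TR-FRET signal falls; potency is read from the fitted curve at half-maximal effect; plate controls were basal vehicle for no effect and high inhibitor control for full effect; nearly all actives have a fitted effect of over 50% in size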
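CHO-M1, 2000 cells/well, 16–30 h culture; cpd + low Li+, 30 min 37C; lysis with d2-IP1/Eu-anti-IP1 Ab, 10 min RT; TR-FRET 665/620 ratio and 620 channel; AC50 via Hill.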
* = called active by the depositor; [ ] = dose if it differs, or a comment. This is a sample that favours compounds with a hit; in the whole collection about 11% have one here. Unless noted, calls follow the shape of the dose curve; as a rule, active = well fitted inhibition curve with a large enough effect (not every such curve was filed as active); inconclusive = small, poorly fitted or top-dose-only effect, or another doubt; inactive = no such curve, though single readings can be large or run the other way. Unless noted, % is scaled to controls: 0 for no effect and ±100 for the full control effect.

For O=C(O)C1CC(=O)N(c2ccc(OCc3ccc(Cl)cc3Cl)cc2)C1 (centres undefined) the results were ALDH1A1 inh 1%, HPGD inh 14µM*, IMPase cell inh 1, PNC assembly inh -18 and IMPase Li cell 20%[38.3 µM].
For COc1c2c(nc3ccccc13)O[C@@H]([C@@](C)(O)CO)C2 the results were IMPase cell inh -2.
Screening COc1ccc(-c2noc(CSc3nc(-c4ccccc4)cc(=O)[nH]3)n2)cc1 returned ALDH1A1 inh -1%, HPGD inh -14%, IMPase cell inh -3, PNC assembly inh inconclusive and IMPase Li cell 1%[38.3 µM].
`CC(=O)NC(=S)Nc1ccc(-c2nc3ccc(C)cc3s2)cc1` gave ALDH1A1 inh inconclusive, HPGD inh inconclusive, IMPase cell inh -9, PNC assembly inh 14 and IMPase Li cell 14µM*.
O=C(N=C1SCC(=O)N1c1ccccc1)c1ccco1 was read as ALDH1A1 inh -6%, HPGD inh -8%, IMPase cell inh -9, PNC assembly inh 1 and IMPase Li cell 21%[38.3 µM].
C[C@H]1Cc2c(COc3ccccc3)nc3c(c2CO1)CN(C(=O)C1CCCCC1)CC3 was read as ALDH1A1 inh -6%[13.5 µM], HPGD inh -5% and IMPase Li cell 7%.
For CN(C)c1nc(N2CCN(c3ccccc3)CC2)c(C#N)c(=O)o1 the results were ALDH1A1 inh inconclusive, HPGD inh 16µM*, IMPase cell inh -1, PNC assembly inh -22 and IMPase Li cell 14%.
For CC1CN(C(=O)COC(=O)c2ccc(NC(=O)CC#N)cc2)CC(C)O1 (centres undefined) the results were ALDH1A1 inh 6.3µM* and IMPase Li cell 4%.
`S=c1[nH]nc(COc2ccccc2)n1/N=C/c1cccnc1` gave ALDH1A1 inh -13%, HPGD inh 14µM*, PNC assembly inh 27 and IMPase Li cell 1%.
For N#C/C(=C\c1ccccc1[N+](=O)[O-])c1nc(C2CC2)cs1 the results were ALDH1A1 inh 10µM*, HPGD inh -27%, PNC assembly inh 43 and IMPase Li cell 1%.
`O=C(CCCSc1nc2ccccc2s1)Nc1nccs1` gave ALDH1A1 inh 16µM*, HPGD inh 25µM*, IMPase cell inh 9, PNC assembly inh 15 and IMPase Li cell 14%[38.3 µM].
Screening C=CCSc1nnc(CNC(=O)c2ccc(Cl)cc2)n1CC returned ALDH1A1 inh 5% and IMPase Li cell 8%.
`CC1CC(C)CN(S(=O)(=O)c2ccc(NC(=S)NC(=O)c3ccccc3)cc2)C1` (centres undefined) gave ALDH1A1 inh -4%, HPGD inh -27%, PNC assembly inh inconclusive and IMPase Li cell -5%.
Screening Cc1ccc(-n2nc(C)c3onc(C)c3c2=O)cc1 returned ALDH1A1 inh -1%.
For CC(=O)Oc1cc2c(c(C)c1OC(C)=O)CC=C1[C@]3(C)CC[C@]4(C)CC[C@@](C)(C(=O)O)CC4[C@]3(C)CC[C@]12C (some centres undefined) the results were ALDH1A1 inh -5%, HPGD inh -12% and IMPase Li cell 14%.
Screening O=C(CSc1nc2scc(-c3ccccc3)c2c(=O)[nH]1)N1CCCCC1 returned ALDH1A1 inh 1.8µM* and IMPase Li cell 1%.
For COc1ccc(C(C)=O)cc1COC(=O)c1cc(C)oc1C the results were ALDH1A1 inh 18µM*, HPGD inh -9%, IMPase cell inh -1, PNC assembly inh 0 and IMPase Li cell -6%[38.3 µM].
`CC(C)N(Cc1ccccc1)C(=O)/C=C/c1ccccc1[N+](=O)[O-]` gave ALDH1A1 inh 5.6µM* and IMPase Li cell 21%.
Screening Cc1cccc(Nc2nc3c(c(=O)n(C)c(=O)n3C)n2CC(O)CO)c1 (centres undefined) returned ALDH1A1 inh 11%, HPGD inh 3%, IMPase cell inh -4, PNC assembly inh inconclusive and IMPase Li cell -9%[38.3 µM].
`Cc1cc(NC(=O)c2ccc3c(c2)C(=O)N(C2CCCCC2)C3=O)no1` gave ALDH1A1 inh 0%, HPGD inh -4%, IMPase cell inh 13, PNC assembly inh inconclusive and IMPase Li cell -9%.
`COc1ccc(C)cc1-n1nnnc1SCc1nc2ccccc2s1` gave ALDH1A1 inh 11µM*, HPGD inh -22%, IMPase cell inh 2, PNC assembly inh -2 and IMPase Li cell 9%[38.3 µM].
CCn1nnnc1SCC(=O)Nc1ccc(OCc2ccccc2)cc1 was read as ALDH1A1 inh inconclusive, HPGD inh -9%, IMPase cell inh -1, PNC assembly inh -27 and IMPase Li cell -1%.
Screening C/C(=N\NC(=O)c1ccccc1O)c1ccc(Br)s1 returned ALDH1A1 inh -14%, HPGD inh 32µM*, IMPase cell inh 3, PNC assembly inh -26 and IMPase Li cell -6%.
`CCS(=O)(=O)c1ccc2oc(Nc3ccc(C(C)C)cc3)nc2c1` gave ALDH1A1 inh 4µM*, HPGD inh 4µM*, IMPase cell inh -5, PNC assembly inh 28 and IMPase Li cell 14%[38.3 µM].
`O=C(Oc1ccccc1/C=C\C(=O)c1cc2ccccc2o1)c1ccccc1` gave ALDH1A1 inh 11µM*, HPGD inh -24%, PNC assembly inh 2 and IMPase Li cell 10%.
`C=CCOc1c(CNc2nccs2)cccc1OCC` gave ALDH1A1 inh 2.5µM*, HPGD inh -16%, IMPase cell inh 1, PNC assembly inh inconclusive and IMPase Li cell 10%[38.3 µM].
Screening CCCCOc1ccc(C(=O)N2CCCCCC2)cc1 returned ALDH1A1 inh inconclusive, HPGD inh 0.79µM*, IMPase cell inh -7, PNC assembly inh -22 and IMPase Li cell 10%.
Screening CCOC(=O)/C=C/CCCC=O returned ALDH1A1 inh 6%, HPGD inh -6% and IMPase Li cell 6%.
COc1ccc(NC(=O)c2c(C(F)(F)F)nn(C)c2SCc2ccccc2)cc1 was read as ALDH1A1 inh 8.9µM*, HPGD inh -12%, IMPase cell inh 4, PNC assembly inh 22 and IMPase Li cell 12%[38.3 µM].
`COc1ccc(OC)c(-n2nnnc2SCC(=O)N2CCN(C(=O)c3ccco3)CC2)c1` gave ALDH1A1 inh inconclusive and IMPase Li cell -2%.
Screening Cn1nnc2c(sc3nc(N4CCOCC4)c4c(c32)CCCC4)c1=O returned ALDH1A1 inh -6%, HPGD inh -10%, IMPase cell inh -1, PNC assembly inh inconclusive and IMPase Li cell 25%[38.3 µM].
O=C(NN1C(=O)C2C3C=CC(C3)C2C1=O)c1ccncc1 (centres undefined) was read as ALDH1A1 inh 15%, HPGD inh -8%, PNC assembly inh -113* and IMPase Li cell 3%.
